Results as given in PubChem BioAssay.
The source made the active and inactive calls.

target: NADPH oxidase 2 (Homo sapiens) (UniProt P04839); test: compounds shifting NOX2 Amplex Red fluorescence – cell-based, HEK293-NOX2, PMA-stimulated, NOX inhibitor project, primary screen (AID 1159); settings: 45 min, higher = more signal, called active from +8 up or from −8 down; further: test concentration not given here
Sequence (P04839 whole entry, looked up): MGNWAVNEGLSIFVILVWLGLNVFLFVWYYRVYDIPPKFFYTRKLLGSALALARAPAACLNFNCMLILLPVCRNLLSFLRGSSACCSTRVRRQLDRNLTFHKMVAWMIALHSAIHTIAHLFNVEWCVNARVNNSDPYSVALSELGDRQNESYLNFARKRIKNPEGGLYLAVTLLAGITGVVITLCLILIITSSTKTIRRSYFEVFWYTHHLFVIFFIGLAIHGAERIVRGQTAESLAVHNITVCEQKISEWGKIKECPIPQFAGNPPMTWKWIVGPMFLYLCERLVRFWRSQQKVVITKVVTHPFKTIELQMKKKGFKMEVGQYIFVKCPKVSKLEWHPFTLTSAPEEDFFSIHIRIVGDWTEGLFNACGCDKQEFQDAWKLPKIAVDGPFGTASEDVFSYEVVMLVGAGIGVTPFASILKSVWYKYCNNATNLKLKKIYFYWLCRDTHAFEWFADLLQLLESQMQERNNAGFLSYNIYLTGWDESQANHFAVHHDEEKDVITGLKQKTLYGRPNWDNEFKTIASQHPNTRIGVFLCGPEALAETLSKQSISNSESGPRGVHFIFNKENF

z-score, inactive:
O=C1[C@H]2CCn3c(=O)n(-c4ccccc4)c(=O)n3[C@H]2[C@H](O)[C@@H]2O[C@H]12 -1.3, CC(=O)OC[C@H]1O[C@H](CC=NOCC[C@@H]2C=C[C@H](OC(C)=O)[C@@H](COC(C)=O)O2)C=C[C@@H]1OC(C)=O -0.175, CCCNC(=O)OC[C@H]1O[C@H](CCON=C[C@@H](C)[C@H](OCc2ccccc2)C(C)C)C=C[C@@H]1Oc1ccc(OC)cc1 -1.7, CC(CCC(=O)OC[C@H]1O[C@H](C#Cc2ccccc2)C=C[C@@H]1Oc1ccc(C)cc1)=NOC(C)CN1CCCCc2nc(C)c(C)cc21 (stereo partly specified) -0.802, CCN1C(=O)[C@H]2[C@H]3[C@H](O)[C@H](O)CC(=NNC(=O)OCc4ccccc4)[C@H]3CC[C@H]2C1=O 0.92, CO[C@@H](C(C)C)[C@@H](C)C1OC(=O)CC1O (stereo partly specified) 1.29, CC(C)=NOC(C)CN1CCCc2nc(C)c(C)cc21 (stereo unspecified) -0.369, CO[C@@H]1[C@H](O)CO[C@H]1C=Cc1ccccc1 -0.403, COc1ccc(O[C@H]2C=C[C@@H](C#Cc3ccccc3)O[C@@H]2CO)cc1 1.33, CC(CCC(=O)OC[C@H]1O[C@H](C#Cc2ccccc2)C=C[C@@H]1Oc1ccc(C)cc1)=NOC[C@@H](C)[C@H](OCc1ccccc1)C(C)C 1.21, CC(CCN1CCc2nc(-c3ccccc3)c(-c3ccccc3)cc2C1)=NOC(C)CN1CCCc2nc(C)c(C)cc21 (stereo unspecified) -5.56, CCOC(=O)[C@H](CC(C)C)NC(=O)CCC1CC(OC(=O)NCc2ccc3c(c2)OCO3)CC2(CCCC(COC(=O)NCCc3ccc(Cl)cc3)O2)O1 (stereo partly specified) 0.747, CC(=O)OC[C@H]1O[C@@H](ON=C(C)CCC(=O)OC[C@H]2O[C@H](C#Cc3ccccc3)C=C[C@@H]2Oc2ccc(C)cc2)[C@H](OC(C)=O)[C@@H](OC(C)=O)[C@@H]1OC(C)=O 1.04, CC(C)CON=C1C[C@@H](O)[C@@H](O)[C@@H]2[C@@H]3C(=O)N(c4ccc(F)cc4F)C(=O)[C@@H]3CC[C@@H]12 -1.11, CCOC(=O)CCN1C(=O)[C@H]2[C@H]3[C@H](O)[C@H](O)CC(=NO[C@@H]4O[C@H](CO)[C@@H](O)[C@H](O)[C@H]4O)[C@H]3CC[C@H]2C1=O 0.444, CCOC(=O)[C@H](Cc1ccccc1)NC(=O)CCC1CC(OC(=O)NCc2cccc3ccccc23)CC2(CCCC(COC(=O)NCCc3ccc(Cl)cc3)O2)O1 (stereo partly specified) 0.694, CCN1C(=O)[C@H]2[C@H]3[C@H](O)[C@H](O)CC(=NOC[C@@H](O)COCc4ccco4)[C@H]3CC[C@H]2C1=O -7.58, C#CCCCON=C1C[C@@H](O)[C@@H](O)[C@@H]2[C@@H]3C(=O)N(C4CCCCC4)C(=O)[C@@H]3CC[C@@H]12 1.13, COC(=O)[C@H](CCSC)NC(=O)CC=C[C@@H](C)CO 1.58, CCc1cc2c(nc1CC)CCN(CCC(C)=NO[C@@H]1O[C@H](COC(C)=O)[C@@H](OC(C)=O)[C@H](OC(C)=O)[C@H]1OC(C)=O)C2 0.0419, CO[C@H]1COC(=O)[C@H](C)COC(=O)[C@H](C)NC(=O)CC=C[C@H]1C 1.67, COC(=O)[C@H](C)NC(=O)CCC1CC(OC(=O)NCc2ccc3c(c2)OCO3)CC2(CCCC(COC(=O)NCCCN3CCCC3=O)O2)O1 (stereo partly specified) 1.1, COc1ccc(COC(=O)NN=C2C[C@@H](O)[C@@H](O)[C@@H]3[C@@H]4C(=O)N(C[C@@H]5CCCO5)C(=O)[C@@H]4CC[C@@H]23)cc1 -0.682, COc1ccc(COC(=O)NN=C2C[C@@H](O)[C@@H](O)[C@@H]3[C@@H]4C(=O)N(C(C)(C)C)C(=O)[C@@H]4CC[C@@H]23)cc1 -0.384, CCOC(=O)[C@H](CC(C)C)NC(=O)CCC1CC(OC(=O)NCc2ccc3c(c2)OCO3)CC2(CCCC(COC(=O)NCc3ccccc3)O2)O1 (stereo partly specified) -0.398, CC(C)[C@H](NC(=O)OC(C)(C)C)[C@@H](O)CC(=O)C(C)(C)C 2.2
